The supplement of paper PMC10849652
Targets with a hit are over-represented here; the source holds about 7,900 in all. About 0.6% of all pairs of compound and target were hits. Values without a mark were called inactive.

Tests used:
Test in all cases: log2 fold change, soluble protein after heating vs DMSO (PISA); higher = thermal stabilisation; K562 cells, 10 uM, 30 min; active = over 0.2 and 3.5 SD of the protein, either way, in both replicates (recomputed)
[1] = compound: COC1=CC=C(C=C1)CN2C=CC3=C2C=C(C=C3)C(=O)NO
How it was run: (§1)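 K562 cells at 2×10^6 cells/mL were treated for 30 min with 10 μM compound, and aliquots were heated for 3 min over 48°C-58°C before pooling. Extraction used PBS with 0.5% NP-40 at 4°C, and soluble protein was the supernatant after 21,000xg for 90 min, measured by TMTpro 16plex LC-MS/MS with channel sums equalised. Thermal stability values, relative to control samples and from duplicates, are log2 fold changes.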

filanesib = compound: CON(C)C(=O)N1N=C(c2cc(F)ccc2F)S[C@@]1(CCCN)c1ccccc1 [filanesib]
How it was run: as §1

zotarolimus = compound: CO[C@H]1C[C@@H]2CC[C@@H](C)[C@@](O)(O2)C(=O)C(=O)N2CCCC[C@H]2C(=O)O[C@H]([C@H](C)C[C@@H]2CC[C@H](n3cnnn3)[C@H](OC)C2)CC(=O)[C@H](C)/C=C(\C)[C@@H](O)[C@@H](OC)C(=O)[C@H](C)C[C@H](C)/C=C/C=C/C=C/1C [zotarolimus]
How it was run: as §1

idasanutlin = compound: COc1cc(C(=O)O)ccc1NC(=O)[C@@H]1N[C@@H](CC(C)(C)C)[C@](C#N)(c2ccc(Cl)cc2F)[C@H]1c1cccc(Cl)c1F [idasanutlin]
How it was run: as §1

alisertib = compound: COc1cc(Nc2ncc3c(n2)-c2ccc(Cl)cc2C(c2c(F)cccc2OC)=NC3)ccc1C(=O)O [alisertib]
How it was run: as §1

[2] = compound: COc1cc2nc(-c3cc(F)ccc3O)nc(N[C@@H]3CNC[C@H]3C(C)(C)O)c2cc1OC
How it was run: as §1

gefitinib = compound: COc1cc2ncnc(Nc3ccc(F)c(Cl)c3)c2cc1OCCCN1CCOCC1 [gefitinib]
How it was run: as §1

[3] = compound: COc1cccc2cc(-c3nc([C@H]4CC[C@H](C(=O)O)CC4)n4ncnc(N)c34)[nH]c12
How it was run: as §1

lapatinib = compound: CS(=O)(=O)CCNCc1ccc(-c2ccc3ncnc(Nc4ccc(OCc5cccc(F)c5)c(Cl)c4)c3c2)o1 [lapatinib]
How it was run: as §1

pictilisib = compound: CS(=O)(=O)N1CCN(Cc2cc3nc(-c4cccc5[nH]ncc45)nc(N4CCOCC4)c3s2)CC1 [pictilisib]
How it was run: as §1

[4] = compound: CS(=O)(=O)c1ccc(-c2cnc(N)c(C(=O)Nc3ccccc3)n2)cc1
How it was run: as §1

crizotinib = compound: C[C@@H](Oc1cc(-c2cnn(C3CCNCC3)c2)cnc1N)c1c(Cl)ccc(F)c1Cl [crizotinib]
How it was run: as §1

[5] = compound: C[C@@H]1COCCN1C2=NC(=NC(=C2)C3(CC3)S(=O)(=O)C)C4=C5C=CNC5=CC=C4
How it was run: as §1

[6] = compound: C[C@H](C1=CC=C(C=C1)C(=O)NC2=C3C=CNC3=NC=C2)N
How it was run: as §1

duvelisib = compound: C[C@H](Nc1ncnc2nc[nH]c12)c1cc2cccc(Cl)c2c(=O)n1-c1ccccc1 [duvelisib]
How it was run: as §1

gandotinib = compound: Cc1cc(Nc2cc(CN3CCOCC3)c3nc(C)c(Cc4ccc(Cl)cc4F)n3n2)n[nH]1 [gandotinib]
How it was run: as §1

tozasertib = compound: Cc1cc(Nc2cc(N3CCN(C)CC3)nc(Sc3ccc(NC(=O)C4CC4)cc3)n2)n[nH]1 [tozasertib]
How it was run: as §1

[7] = compound: Cc1cc(SCc2sc(-c3ccc(C(F)(F)F)cc3)nc2C)ccc1OCC(=O)O
How it was run: as §1

doramapimod = compound: Cc1ccc(-n2nc(C(C)(C)C)cc2NC(=O)Nc2ccc(OCCN3CCOCC3)c3ccccc23)cc1 [doramapimod]
How it was run: as §1

ispinesib = compound: Cc1ccc(C(=O)N(CCCN)[C@@H](c2nc3cc(Cl)ccc3c(=O)n2Cc2ccccc2)C(C)C)cc1 [ispinesib]
How it was run: as §1

Sequence of UniProt Q99758 (Q99758 whole entry, looked up): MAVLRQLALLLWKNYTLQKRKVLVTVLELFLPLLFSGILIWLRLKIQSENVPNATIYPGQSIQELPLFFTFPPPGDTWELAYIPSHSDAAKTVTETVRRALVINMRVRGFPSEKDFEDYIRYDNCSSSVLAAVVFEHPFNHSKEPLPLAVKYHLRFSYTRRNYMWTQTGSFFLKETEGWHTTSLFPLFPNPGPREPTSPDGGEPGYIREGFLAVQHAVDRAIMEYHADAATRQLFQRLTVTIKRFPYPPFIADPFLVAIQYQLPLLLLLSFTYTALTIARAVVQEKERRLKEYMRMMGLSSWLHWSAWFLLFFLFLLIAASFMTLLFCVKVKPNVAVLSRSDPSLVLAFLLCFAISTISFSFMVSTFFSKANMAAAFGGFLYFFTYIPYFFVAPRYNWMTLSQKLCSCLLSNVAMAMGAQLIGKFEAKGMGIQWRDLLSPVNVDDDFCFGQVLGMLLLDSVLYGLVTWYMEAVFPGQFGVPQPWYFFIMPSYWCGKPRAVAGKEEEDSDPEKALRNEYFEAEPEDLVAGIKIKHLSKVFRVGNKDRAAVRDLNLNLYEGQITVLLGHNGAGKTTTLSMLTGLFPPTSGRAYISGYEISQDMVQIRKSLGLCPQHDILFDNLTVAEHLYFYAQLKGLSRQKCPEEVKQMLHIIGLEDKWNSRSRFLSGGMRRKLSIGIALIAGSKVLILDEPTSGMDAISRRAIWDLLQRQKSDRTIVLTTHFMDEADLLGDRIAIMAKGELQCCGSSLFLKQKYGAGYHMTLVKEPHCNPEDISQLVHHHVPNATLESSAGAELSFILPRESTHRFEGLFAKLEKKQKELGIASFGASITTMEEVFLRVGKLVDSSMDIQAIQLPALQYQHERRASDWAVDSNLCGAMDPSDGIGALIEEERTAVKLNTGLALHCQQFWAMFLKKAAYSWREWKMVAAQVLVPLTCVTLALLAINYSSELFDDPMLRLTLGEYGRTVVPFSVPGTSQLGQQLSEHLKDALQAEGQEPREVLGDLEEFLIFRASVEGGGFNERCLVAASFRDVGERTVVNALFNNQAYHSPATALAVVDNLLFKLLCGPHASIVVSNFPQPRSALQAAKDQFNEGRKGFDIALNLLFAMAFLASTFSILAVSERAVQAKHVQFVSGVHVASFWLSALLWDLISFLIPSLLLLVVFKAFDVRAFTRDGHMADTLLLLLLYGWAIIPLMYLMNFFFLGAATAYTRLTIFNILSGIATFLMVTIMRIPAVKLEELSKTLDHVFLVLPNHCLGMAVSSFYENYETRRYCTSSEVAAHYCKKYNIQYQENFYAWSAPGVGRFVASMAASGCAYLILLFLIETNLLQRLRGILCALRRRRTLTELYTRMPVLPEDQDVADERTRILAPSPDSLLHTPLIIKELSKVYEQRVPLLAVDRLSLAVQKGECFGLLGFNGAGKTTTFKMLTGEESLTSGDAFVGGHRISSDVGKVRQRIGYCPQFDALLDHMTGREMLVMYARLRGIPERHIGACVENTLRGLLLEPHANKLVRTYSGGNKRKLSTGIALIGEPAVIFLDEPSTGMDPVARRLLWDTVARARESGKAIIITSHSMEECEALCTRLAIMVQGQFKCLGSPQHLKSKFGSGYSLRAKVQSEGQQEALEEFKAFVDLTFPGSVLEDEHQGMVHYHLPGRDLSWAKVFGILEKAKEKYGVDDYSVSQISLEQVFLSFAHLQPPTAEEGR
Sequence of UniProt P35612 (P35612 whole entry, looked up): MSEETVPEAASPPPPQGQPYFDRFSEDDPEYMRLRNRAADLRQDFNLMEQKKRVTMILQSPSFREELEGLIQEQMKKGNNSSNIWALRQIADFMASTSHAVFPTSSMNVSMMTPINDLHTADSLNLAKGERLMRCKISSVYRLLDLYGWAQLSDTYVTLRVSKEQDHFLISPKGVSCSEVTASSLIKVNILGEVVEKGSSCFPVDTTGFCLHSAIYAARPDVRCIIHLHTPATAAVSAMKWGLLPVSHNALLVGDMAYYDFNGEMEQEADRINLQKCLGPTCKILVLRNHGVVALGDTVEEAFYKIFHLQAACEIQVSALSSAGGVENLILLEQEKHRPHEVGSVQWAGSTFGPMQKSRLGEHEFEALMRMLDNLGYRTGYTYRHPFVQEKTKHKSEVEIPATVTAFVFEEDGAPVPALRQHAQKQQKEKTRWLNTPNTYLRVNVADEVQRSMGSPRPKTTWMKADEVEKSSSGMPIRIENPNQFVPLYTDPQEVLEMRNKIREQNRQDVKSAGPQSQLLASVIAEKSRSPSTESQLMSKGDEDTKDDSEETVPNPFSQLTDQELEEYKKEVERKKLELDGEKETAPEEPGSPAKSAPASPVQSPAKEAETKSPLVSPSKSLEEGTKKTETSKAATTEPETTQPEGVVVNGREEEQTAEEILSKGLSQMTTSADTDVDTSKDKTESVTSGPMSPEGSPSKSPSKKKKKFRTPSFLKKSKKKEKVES
Sequence of UniProt Q9UEY8 (Q9UEY8 whole entry, looked up): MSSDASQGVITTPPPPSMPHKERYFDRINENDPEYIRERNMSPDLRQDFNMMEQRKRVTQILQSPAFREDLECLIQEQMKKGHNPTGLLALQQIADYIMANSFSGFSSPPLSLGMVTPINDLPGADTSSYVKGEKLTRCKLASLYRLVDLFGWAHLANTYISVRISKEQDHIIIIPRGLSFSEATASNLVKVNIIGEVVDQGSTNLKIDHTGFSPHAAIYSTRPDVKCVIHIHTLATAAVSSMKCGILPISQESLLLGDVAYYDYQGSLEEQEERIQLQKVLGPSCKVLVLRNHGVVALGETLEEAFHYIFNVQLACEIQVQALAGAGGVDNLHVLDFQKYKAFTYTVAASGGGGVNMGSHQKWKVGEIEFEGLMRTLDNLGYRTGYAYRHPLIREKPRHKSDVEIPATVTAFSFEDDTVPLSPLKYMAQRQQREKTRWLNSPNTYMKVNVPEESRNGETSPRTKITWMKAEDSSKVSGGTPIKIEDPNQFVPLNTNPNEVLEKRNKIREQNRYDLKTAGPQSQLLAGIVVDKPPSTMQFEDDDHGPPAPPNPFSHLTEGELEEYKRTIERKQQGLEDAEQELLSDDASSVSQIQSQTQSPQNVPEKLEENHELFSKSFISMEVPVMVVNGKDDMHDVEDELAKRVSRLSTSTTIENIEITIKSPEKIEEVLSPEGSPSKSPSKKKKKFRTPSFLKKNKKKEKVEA
Sequence of UniProt Q9UKG1 (Q9UKG1 whole entry, looked up): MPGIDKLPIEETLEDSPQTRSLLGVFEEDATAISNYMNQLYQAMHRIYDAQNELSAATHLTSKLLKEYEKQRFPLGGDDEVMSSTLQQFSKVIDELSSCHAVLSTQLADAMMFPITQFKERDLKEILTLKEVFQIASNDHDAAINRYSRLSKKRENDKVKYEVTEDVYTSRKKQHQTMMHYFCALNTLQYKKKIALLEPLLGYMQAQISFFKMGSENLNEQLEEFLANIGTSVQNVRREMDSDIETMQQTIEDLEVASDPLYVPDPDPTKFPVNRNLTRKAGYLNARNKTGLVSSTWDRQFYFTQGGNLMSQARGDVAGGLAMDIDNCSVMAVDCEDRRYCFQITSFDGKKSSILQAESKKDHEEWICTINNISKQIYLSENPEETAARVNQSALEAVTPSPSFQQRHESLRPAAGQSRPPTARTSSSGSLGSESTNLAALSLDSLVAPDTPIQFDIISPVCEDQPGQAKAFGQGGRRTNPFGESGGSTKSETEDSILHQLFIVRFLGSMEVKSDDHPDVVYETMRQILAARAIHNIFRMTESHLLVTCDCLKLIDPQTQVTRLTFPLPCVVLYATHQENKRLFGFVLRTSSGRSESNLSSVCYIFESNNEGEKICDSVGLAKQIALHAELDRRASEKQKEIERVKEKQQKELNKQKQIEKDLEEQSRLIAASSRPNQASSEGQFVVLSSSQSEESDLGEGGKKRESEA
Sequence of UniProt P63010 (P63010 whole entry, looked up): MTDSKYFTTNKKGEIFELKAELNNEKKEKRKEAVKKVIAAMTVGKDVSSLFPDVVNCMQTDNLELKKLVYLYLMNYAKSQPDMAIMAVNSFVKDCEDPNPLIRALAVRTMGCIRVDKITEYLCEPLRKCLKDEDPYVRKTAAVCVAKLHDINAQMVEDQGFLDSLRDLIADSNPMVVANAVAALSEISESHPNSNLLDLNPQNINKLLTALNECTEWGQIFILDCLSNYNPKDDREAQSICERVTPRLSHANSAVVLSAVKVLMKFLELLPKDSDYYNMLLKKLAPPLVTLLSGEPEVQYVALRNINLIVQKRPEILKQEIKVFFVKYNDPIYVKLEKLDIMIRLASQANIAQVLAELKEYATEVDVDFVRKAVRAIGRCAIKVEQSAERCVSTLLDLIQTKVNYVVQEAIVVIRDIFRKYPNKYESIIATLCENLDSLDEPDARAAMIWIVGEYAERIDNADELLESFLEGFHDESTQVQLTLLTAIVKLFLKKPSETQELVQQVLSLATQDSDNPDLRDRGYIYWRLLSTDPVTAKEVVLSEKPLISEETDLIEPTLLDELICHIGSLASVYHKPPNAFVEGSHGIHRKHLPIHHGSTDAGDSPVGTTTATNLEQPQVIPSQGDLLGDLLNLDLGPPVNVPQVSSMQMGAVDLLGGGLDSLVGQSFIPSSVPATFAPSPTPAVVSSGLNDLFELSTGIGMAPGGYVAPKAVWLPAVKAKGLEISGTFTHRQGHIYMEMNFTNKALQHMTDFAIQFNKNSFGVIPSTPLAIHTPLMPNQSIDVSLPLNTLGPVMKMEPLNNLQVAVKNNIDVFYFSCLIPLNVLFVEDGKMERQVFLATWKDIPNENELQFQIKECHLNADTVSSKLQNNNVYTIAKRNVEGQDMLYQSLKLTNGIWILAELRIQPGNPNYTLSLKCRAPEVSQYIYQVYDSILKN
Sequence of UniProt Q9BUT1 (Q9BUT1 whole entry, looked up): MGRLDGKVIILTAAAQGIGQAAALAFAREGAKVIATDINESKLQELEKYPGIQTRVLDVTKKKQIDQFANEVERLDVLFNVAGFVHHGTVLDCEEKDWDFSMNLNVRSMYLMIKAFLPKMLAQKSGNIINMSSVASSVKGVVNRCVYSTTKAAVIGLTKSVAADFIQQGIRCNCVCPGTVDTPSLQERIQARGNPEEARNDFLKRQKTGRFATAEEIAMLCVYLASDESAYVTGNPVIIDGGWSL

Row | Target | log2 fold change [1] | log2 fold change (filanesib) | log2 fold change (zotarolimus) | log2 fold change (idasanutlin) | log2 fold change (alisertib) | log2 fold change [2] | log2 fold change (gefitinib) | log2 fold change [3] | log2 fold change (lapatinib) | log2 fold change (pictilisib) | log2 fold change [4] | log2 fold change (crizotinib) | log2 fold change [5] | log2 fold change [6] | log2 fold change (duvelisib) | log2 fold change (gandotinib) | log2 fold change (tozasertib) | log2 fold change [7] | log2 fold change (doramapimod) | log2 fold change (ispinesib)
1 | BRIX1 (UniProt Q8TDN6) | -0.006 | 0.574 | 0.132 | 0.397 | -0.23 | -0.224 | -0.039 | -0.193 | 0.218 | -0.004 | -0.027 | -0.097 | -0.292 | 0.318 | -0.117 | 0.056 | 0.196 | 0.093 | 0.288 | 0.166
2 | ABCB6 (UniProt Q9NP58) | -0.007 | -0.077 | 0.055 | -0.137 | -0.069 | 0.058 | -0.011 | 0.024 | -0.005 | 0.06 | 0.03 | -0.457 (active) | 0.093 | -0.057 | 0.015 | -0.031 | -0.017 | -0.028 | 0.049 | -0.207
3 | ADD3 (UniProt Q9UEY8) | 0.018 | 0.059 | -0.074 | 0.02 | -0.063 | 0.057 | 0.021 | 0.063 | -0.006 | 0.075 | 0 | 0.023 | 0.018 | -0.079 | 0.023 | -0.029 | -0.053 | -0.059 | 0.016 | 0.061
4 | APLP2 (UniProt Q06481) | 0.036 | 0.219 (active) | 0.002 | 0.058 | -0.039 | 0.038 | 0.106 | -0.04 | 0.09 | 0.091 | 0 | 0.032 | -0.012 | -0.035 | 0.088 | 0.117 | 0.103 | -0.049 | 0.049 | 0.16
5 | APPL1 (UniProt Q9UKG1) | -0.024 | 0.069 | 0.018 | -0.076 | -0.001 | 0.079 | -0.106 | -0.023 | -0.025 | 0.033 | -0.019 | -0.015 | -0.078 | 0.034 | 0.077 | 0.123 | -0.028 | -0.003 | 0.032 | -0.098
6 | ADD2 (UniProt P35612) | 0.047 | 0.015 | -0.011 | 0.009 | -0.081 | 0.065 | 0.003 | 0.02 | -0.026 | 0.009 | 0.021 | -0.005 | 0.022 | -0.052 | 0.017 | -0.042 | -0.057 | -0.029 | 0.016 | 0.088
7 | AKAP8L (UniProt Q9ULX6) | 0.032 | 0.064 | 0.097 | 0.205 | 0.041 | -0.212 | 0.008 | 0.001 | 0.034 | 0.019 | -0.036 | -0.049 | -0.066 | -0.1 | -0.03 | -0.007 | 0.039 | 0.092 | 0.047 | -0.102
8 | ATF7 isoform 6 (UniProt P17544) | 0.04 | 0.417 | 0.03 | 0.084 | -0.007 | -0.004 | 0.09 | 0.09 | 0.121 | – | -0.131 | 0.061 | 0.02 | -0.088 | -0.093 | – | -0.032 | -0.054 | 0.158 | 0.223
9 | BDH2 (UniProt Q9BUT1) | 0.022 | -0.007 | 0.098 | -0.039 | 0.071 | 0.065 | – | -0.001 | 0.012 | 0.007 | 0.035 | 0.243 | – | -0.215 | -0.01 | 0.011 | – | 0.067 | -0.053 | 0.053
10 | ADAMTS5 (UniProt Q9UNA0) | 0.295 | -0.051 | -0.063 | -0.06 | 0.019 | – | 0.012 | 0.092 | – | 0.198 | 0.077 | 0.084 | – | -0.08 | 0.111 | 0.178 | -0.093 | -0.136 | 0.052 | -0.035
11 | AP4S1 (UniProt Q9Y587) | -0.039 | 0.029 | 0.126 | -0.061 | -0.098 | -0.002 | -0.083 | 0.036 | -0.047 | – | -0.027 | -0.028 | 0.065 | 0.133 | -0.122 | – | – | 0.013 | -0.088 | –
12 | AP2B1 isoform 2 (UniProt P63010) | 0.08 | 0.022 | 0.036 | -0.019 | -0.062 | 0.012 | 0.01 | 0.01 | 0.049 | 0.015 | 0.022 | -0.029 | -0.005 | -0.161 | 0.004 | 0.016 | -0.056 | 0.007 | -0.006 | 0.014
13 | AFDN isoform 1 (UniProt P55196) | -0.151 | 0.024 | -0.01 | 0.019 | 0.127 | – | – | 0.074 | – | -0.144 | 0.004 | 0.088 | 0.371 | 0.111 | 0.054 | 0.183 | – | 0.068 | 0.116 | 0.11
14 | BRD2 isoform 2 (UniProt P25440) | -0.174 | -0.11 | -0.361 | 0.072 | – | 0.214 | – | – | 0.005 | 0.016 | 0.618 | 0.006 | – | -0.065 | 0.295 | -0.089 | 0.168 | -0.083 | 0.064 | –
15 | BRAP (UniProt Q7Z569) | 0.062 | 0.02 | 0.01 | 0.028 | -0.058 | -0.108 | 0.053 | -0.134 | 0.073 | -0.055 | 0.027 | -0.205 | 0.008 | -0.01 | -0.046 | -0.024 | 0.072 | 0.093 | 0.081 | -0.089
16 | ABCA3 (UniProt Q99758) | -0.044 | 0.062 | 0.03 | -0.021 | – | 0.147 | – | – | -0.084 | 0.01 | 0.111 | -0.361 (active) | 0.174 | 0.073 | 0.035 | 0.036 | 0.005 | 0.014 | 0.031 | -0.502 (active)
17 | ATP11A (UniProt P98196) | -0.027 | 0.036 | 0.011 | 0.004 | 0.23 | 0.026 | 0.057 | 0.015 | -0.033 | 0.007 | 0.017 | 0.042 | 0.032 | -0.103 | -0.025 | 0.027 | -0.017 | -0.055 | 0.018 | 0.092
